For 10 molecules, Potency results are on record in PubChem BioAssay (NCATS).

Assay [1] in a line: MultiTox-Fluor Cytotoxicity Assay - LYMP1-002 - Live Cells (AID 955).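 Note: cells exposed to compound for 16 hours.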 Note: potency is the fitted concentration of half-maximal effect. In a few lines:
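Cytotoxicity in the human lymphoblastoid line LYMP1-002 is measured as loss of live-cell protease activity after 16 h treatment in complete culture medium. AC50 is derived from Hill-equation fits of qHTS concentration-response data.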

The nature of assay [2]: MultiTox-Fluor Cytotoxicity Assay - LYMP1-002 - Dead Cells (AID 960). Note: nearly all actives have a fitted effect of over 60% in size. Note: potency is the fitted concentration of half-maximal effect. In a few lines:
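Acute cytotoxicity in a human lymphoblastoid line is scored as rising dead-cell protease signal after 16 hr exposure at 37 C, measured fluorometrically (485/520).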

Assay [3] is described as follows: MultiTox-Fluor Cytotoxicity Assay - LYMP1-003 - Dead Cells (AID 961).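 Note: cells exposed to compound for 16 h at 37 °C; nearly all actives have a fitted effect of over 70% in size.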 In a few lines: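 Acute toxicity is scored as increased dead-cell protease activity in human lymphoblastoid LYMP1-003 cells after 16 h compound exposure in complete culture medium. Activity is normalized to DMSO basal and 15 uM tetraoctylammonium bromide as full response.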
Assay [4] is described as follows: MultiTox-Fluor Cytotoxicity Assay - LYMP1-003 - Live Cells (AID 962).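 Note: cells exposed to compound for 16 hours at 37 °C.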 Note: potency is the fitted concentration of half-maximal effect. In a few lines: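 Cells plated at 2500 per well and incubated 5 hr; compounds added and incubated 16 hr at 37 C; MultiTox-Fluor reagent added for 60 min at room temperature; fluorescence of liberated AFC measured at 405/510 nm.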
Assay [5] can be described thus: Cell Viability - LYMP1-003 - Assay at 24 hr (AID 963). Note: potency is the fitted concentration of half-maximal effect. In short, it runs like this:
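Acute toxicity in LYMP1-003 lymphoblastoid cells: 24 hr compound treatment at 37 C, ATP measured with CellTiter-Glo after 30 min at room temperature. AC50 derived by fitting the Hill equation to qHTS titrations.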

Assay [6] can be described thus: Cell Viability - LYMP1-003 - Assay at 40 hr (AID 964). Note: nearly all actives have a fitted effect of over 60% in size. Note: potency is the fitted concentration of half-maximal effect. In a few lines: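 This qHTS cytotoxicity screen treats human lymphoblastoid cells (LYMP1-003) with compounds for 40 hr and quantifies cellular ATP via luciferase luminescence.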
The nature of assay [7]: Cell Viability - LYMP2-003 (AID 965).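 Note: cells exposed to compounds for 24 h before reading; nearly all actives have a fitted effect of over 50% in size.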 Note: potency is the fitted concentration of half-maximal effect. In short, it runs like this: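 Human lymphoblastoid LYMP2-003 cells, 2500/well, exposed to compounds for 24 h at 37 C in complete medium. Viability read as intracellular ATP by CellTiter-Glo luminescence; AC50 from Hill-equation fits of qHTS concentration-response data.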
Assay [8] can be described thus: Cell Viability - LYMP2-004 (AID 966). Note: nearly all actives have a fitted effect of over 65% in size. In short, it runs like this: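 Acute toxicity is scored as a concentration-dependent drop in intracellular ATP, quantified by luciferase luminescence, in human lymphoblastoid cells exposed to compound for 24 hr. AC50 derives from Hill-equation modelling.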
Assay [9] in a line: Cell Viability - LYMP2-005 (AID 967). Note: potency is the fitted concentration of half-maximal effect. In short, it runs like this:
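Human lymphoblastoid LYMP2-005 cells, 2,500 per well in complete medium, rested 5 h at 37C then compound-treated 24 h at 37C. Intracellular ATP read by CellTiter-Glo luminescence after 30 min at room temperature; AC50 from Hill-equation fits of concentration-response data.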

A short description of assay [10]: Cell Viability - LYMP2-011 (AID 969). Note: nearly all actives have a fitted effect of over 60% in size. Note: potency is the fitted concentration of half-maximal effect. In a few lines: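 Acute toxicity is scored as a concentration-dependent drop in intracellular ATP of a human lymphoblastoid line after 24 hr treatment. Values are AC50s modeled with the Hill equation.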
Assay [11] can be described thus: Cell Viability - LYMP2-013 (AID 970). Note: nearly all actives have a fitted effect of over 55% in size. Note: potency is the fitted concentration of half-maximal effect. In short, it runs like this:
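Acute toxicity was measured in human lymphoblastoid cells (2500/well) exposed to compound titrations for 24 hr, with ATP luminescence (CellTiter-Glo) as read-out and AC50 fitted by Hill equation.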

Assay [12] is described as follows: Cell Viability - LYMP2-015 (AID 971). Note: nearly all actives have a fitted effect of over 55% in size. Note: potency is the fitted concentration of half-maximal effect. In a few lines: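 Acute toxicity was scored as a concentration-dependent drop in intracellular ATP in lymphoblastoid cells after 24 hr compound exposure in complete medium. Detection used CellTiter-Glo luciferase luminescence.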
Assay [13] can be described thus: Cell Viability - LYMP2-017 (AID 972). Note: nearly all actives have a fitted effect of over 55% in size. Note: potency is the fitted concentration of half-maximal effect. In a few lines:
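Steps: plate 2500 lymphoblastoid cells per well; incubate 5 hr at 37 C; add compound across a concentration series and incubate 24 hr at 37 C; add CellTiter-Glo and read luminescence after 30 min at room temperature; fit Hill curves for AC50.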

Assay [14] in a line: Cell Viability - LYMP2-019 (AID 973). Note: nearly all actives have a fitted effect of over 55% in size. Note: potency is the fitted concentration of half-maximal effect. In short, it runs like this: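 Cells plated at 2500/well and allowed 5 hr at 37 C before compound addition. After 24 hr incubation, CellTiter-Glo reagent was added, plates sat 30 min at room temperature, and luminescence was recorded.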
Assay [15] can be described thus: Cell Viability - LYMP2-023 (AID 975). Note: nearly all actives have a fitted effect of over 55% in size. Note: potency is the fitted concentration of half-maximal effect. In short, it runs like this:
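Concentration-dependent drop in intracellular ATP measures acute cytotoxicity in a human lymphoblastoid line treated for 24 hours in complete culture medium. AC50 values are taken from Hill-equation fits of qHTS data.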

Assay [16] can be described thus: Cell Viability - LYMP2-025 (AID 976). Note: potency is the fitted concentration of half-maximal effect. In a few lines:
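In qHTS format, LYMP2-025 lymphoblastoid cells in complete culture medium received compound for 24 hr; ATP-based CellTiter-Glo signal gave viability, with AC50 derived by Hill equation.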

The nature of assay [17]: Cell Viability - LYMP2-002 (AID 977).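 Note: compound exposure lasted 24 h at 37 °C.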 Note: potency is the fitted concentration of half-maximal effect. In short, it runs like this: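 Human lymphoblastoid LYMP2-002 cells, 2500 per well, exposed to compounds for 24 h at 37 C in complete medium; viability read as intracellular ATP by CellTiter-Glo luminescence, AC50 from Hill fits.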
Assay [18] in a line: Cell Viability - LYMP2-006 (AID 978). Note: nearly all actives have a fitted effect of over 60% in size. Note: potency is the fitted concentration of half-maximal effect. In short, it runs like this:
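Human lymphoblastoid cells (LYMP2-006), 2500/well in complete medium, were treated with compound for 24 hr at 37 C. Cellular ATP was read by CellTiter-Glo luminescence after 30 min, and AC50 values came from Hill-equation fits of concentration-response data.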

The nature of assay [19]: Cell Viability - LYMP2-007 (AID 979). Note: potency is the fitted concentration of half-maximal effect. In short, it runs like this: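 Acute toxicity is scored as a concentration-dependent fall in intracellular ATP in human lymphoblastoid cells treated 24 hr at 37 C, measured by luciferase luminescence; Hill-equation modelling yields AC50.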
Assay [20] in a line: Cell Viability - LYMP2-008 (AID 980). Note: nearly all actives have a fitted effect of over 60% in size. Note: potency is the fitted concentration of half-maximal effect. In short, it runs like this:
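Acute cytotoxicity is scored as concentration-dependent loss of cellular ATP in a human lymphoblastoid line after 24 hr treatment at 37 C. ATP is quantified by luciferase luminescence.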

SMILES strings stand for the structures. Inconclusive results are not listed. Active and inactive are the calls of the source. Calls come from the whole dose curve; as a rule, active = well fitted curve in the direction sought with a large enough effect; inconclusive = small, poorly fitted or top-dose-only effect, or another doubt; inactive = no such curve, though single readings can be large; an effect the other way counts as inactive or inconclusive.

Regarding `OCc1c[nH]c2ccccc12`, the Potency entry in [1], in [2], in assay [3], in assay [4], in [5] and in assay [6] was “inactive” in each case. Moreover, the Potency result in assay [7], in assay [8], in assay [9], in assay [10], in assay [11] and in [12] was “inactive” throughout. Further, the Potency entry in assay [13], in [14], in assay [15], in assay [16], in assay [17] and in assay [18] was “inactive” each time. The Potency result in assay [19] and in [20] was “inactive” each time.

Take `C1=CC2C3C=CC(C3)C2C1` (stereo unspecified): the Potency entry in [1], in assay [2], in assay [3], in assay [4], in assay [5] and in assay [6] was “inactive” throughout. The Potency result in assay [7], in assay [9], in assay [10], in [11], in [12] and in [13] was “inactive” in each case. Moreover, the Potency entry in assay [14], in assay [15], in assay [16], in assay [17], in [18] and in [19] was “inactive” each time. In addition, the Potency result in [20] was “inactive”.

As for `CC(C)(c1ccc(O)cc1)c1ccc(O)cc1`, the Potency entry in assay [1], in assay [2], in assay [3], in [4], in assay [5] and in assay [6] was “inactive” throughout. In addition, the Potency entry in assay [7], in [8], in assay [9], in assay [10], in [11] and in assay [12] was “inactive” in each case. Further, the Potency result in [13], in assay [14], in assay [15], in [16], in assay [17] and in [18] was “inactive” each time. In addition, the Potency result in assay [19] and in [20] was “inactive” throughout.

Turning to `Oc1ccccc1`, the Potency result in [1], in [2], in assay [3], in [4], in [5] and in assay [6] was “inactive” throughout. In addition, the Potency entry in assay [7], in assay [8], in assay [9], in assay [10], in assay [11] and in assay [12] was “inactive” each time. Moreover, the Potency result in assay [13], in assay [14], in assay [15], in assay [16], in assay [17] and in assay [18] was “inactive” each time. In addition, the Potency entry in assay [19] and in assay [20] was “inactive” throughout.

As to `CCCCCCCCCCCCCCCC[n+]1ccccc1`, the Potency in assay [1] is 12.6 µM (active); in assay [2], 10 µM (active); in assay [4] it was 31.6 µM (active); in assay [5] it was 20 µM (active); in assay [6], 10 µM (active); in [7] it was 31.6 µM (active). For the same molecule, the Potency in [9] is 15.8 µM (active); in [10], 20 µM (active); in assay [11], 25.1 µM (active); in assay [12], 15.8 µM (active); in assay [13], 25.1 µM (active); in assay [14], 20 µM (active). Besides, the Potency is 39.8 µM (active) in assay [15]; 39.8 µM (active) in [16]; 15.8 µM (active) in [17]; 12.6 µM (active) in assay [18]; 12.6 µM (active) in assay [19]; 15.8 µM (active) in assay [20].

Take `Cc1ccc(O)cc1`: the Potency result in assay [1], in [3], in assay [4], in assay [5], in assay [6] and in assay [7] was “inactive” in each case. Further, the Potency result in [8], in assay [9], in assay [10], in assay [11], in [12] and in [13] was “inactive” each time. For the same molecule, the Potency entry in [14], in assay [15], in [16], in [17], in [18] and in assay [19] was “inactive” in each case. The Potency result in [20] is “inactive”.

On to `c1ccc2occc2c1`, for which the Potency result in assay [1], in assay [2], in assay [3], in [4], in [5] and in assay [6] was “inactive” in each case. Further, the Potency entry in [7], in assay [8], in assay [9], in assay [10], in assay [11] and in assay [12] was “inactive” throughout. Further, the Potency entry in assay [13], in assay [14], in assay [15], in assay [16], in assay [17] and in assay [18] was “inactive” in each case. The Potency entry in assay [19] and in assay [20] was “inactive” in each case.

On to `Brc1ccccc1-c1ccccc1`, for which the Potency entry in assay [1], in assay [2], in [3], in [4], in assay [5] and in [6] was “inactive” throughout. For the same molecule, the Potency entry in assay [7], in assay [8], in assay [9], in assay [10], in assay [11] and in [12] was “inactive” throughout. The Potency result in assay [13], in assay [14], in assay [15], in assay [16], in assay [17] and in [18] was “inactive” throughout. The Potency result in assay [19] and in [20] was “inactive” each time.

On to `CCCC(=O)c1cc(O)c(O)cc1O`, for which the Potency result in assay [1], in assay [2], in assay [3], in assay [4], in assay [5] and in assay [9] was “inactive” each time. Moreover, the Potency result in [10], in assay [11], in [12], in assay [14], in [15] and in assay [16] was “inactive” in each case. For the same molecule, the Potency result in assay [17], in assay [18] and in assay [20] was “inactive” each time.

For the molecule `Nc1cccc2c(N)cccc12`, the Potency entry in [1], in assay [2], in assay [3], in assay [4], in [5] and in assay [6] was “inactive” in each case. Further, the Potency result in assay [7], in assay [8], in [9], in assay [10], in assay [11] and in assay [12] was “inactive” throughout. The Potency result in [13], in assay [14], in assay [15], in [16], in assay [17] and in assay [18] was “inactive” in each case. For the same molecule, the Potency result in assay [19] and in assay [20] was “inactive” throughout.
